Assay results taken from PubChem BioAssay (NCI).
Values joined by “and” are separate entries in the source; they are usually repeats but may differ in a detail not shown here. Identical values can stand only once. The panel holds about 83,000 compounds, 20% with a hit somewhere; the sample as a whole holds those more often.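 Percent growth is the endpoint: 0 to 100 indicates growth inhibition (40 means 60% inhibition), 0 means no net growth, and negative values indicate cell death.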 Active and inactive are the calls of the source. The calls were made as follows: active = growth percent below 10; inactive = the rest.

What was measured:
Experiment in all cases: NCI-60 one-dose screen, 48 h (100 = growth as untreated, 0 = no growth, -100 = all killed)
Details in all cases: 10 µM unless noted
NCI-H23 lung = system: NCI-H23 lung
NCI-H226 lung = system: NCI-H226 lung
NCI-H322M lung = system: NCI-H322M lung
HOP-62 NSCLC = system: HOP-62 NSCLC
NCI-H460 lung = system: NCI-H460 lung
NCI-H522 lung = system: NCI-H522 lung
A549/ATCC NSCLC = system: A549/ATCC NSCLC
786-0 renal = system: 786-0 renal
COLO 205 colon = system: COLO 205 colon
DU-145 prostate = system: DU-145 prostate
K-562 leukemia = system: K-562 leukemia
MALME-3M melanoma = system: MALME-3M melanoma
MDA-MB-231 breast = system: MDA-MB-231 breast
RXF 393 renal = system: RXF 393 renal
SF-268 CNS = system: SF-268 CNS
SF-295 CNS = system: SF-295 CNS
SF-539 CNS = system: SF-539 CNS
UACC-257 melanoma = system: UACC-257 melanoma
M14 melanoma = system: M14 melanoma
HOP-92 NSCLC = system: HOP-92 NSCLC

Measured: growth

FC(F)(F)Sc1ccc(/C=C/c2cc(/C=C/c3ccc(SC(F)(F)F)cc3)n(-c3ccccc3)n2)cc1
inactive: NCI-H23 lung 103% | NCI-H226 lung 89.5% | NCI-H322M lung 93.7% | HOP-62 NSCLC 90.8% | NCI-H460 lung 99.8% | NCI-H522 lung 89.4% | A549/ATCC NSCLC 89.5% | 786-0 renal 91.8% | COLO 205 colon 92.8% | DU-145 prostate 108% | K-562 leukemia 91% | MALME-3M melanoma 98.8% | MDA-MB-231 breast 89.5% | RXF 393 renal 113% | SF-268 CNS 91% | SF-295 CNS 96.6% | SF-539 CNS 98.1% | UACC-257 melanoma 86.4% | M14 melanoma 95.2%

C=C(c1ccc(C(=O)O)cc1)c1cc2c(cc1C)C(C)(C)CCC2(C)C
inactive: NCI-H23 lung 81.7% and 81.9% | NCI-H226 lung 76% and 86.3% | NCI-H322M lung 72% | HOP-62 NSCLC 79.7% and 67.3% | NCI-H460 lung 83.4% and 79% | NCI-H522 lung 52.4% and 61.4% | A549/ATCC NSCLC 52.1% and 31.2% | 786-0 renal 79.1% and 80.1% | COLO 205 colon 135% and 118% | DU-145 prostate 94.4% and 92.3% | K-562 leukemia 53.4% and 58.5% | MALME-3M melanoma 64.9% | MDA-MB-231 breast 69.6% and 68.2% | RXF 393 renal 94.9% and 105% | SF-268 CNS 90.2% and 75.4% | SF-295 CNS 38.5% and 48.8% | SF-539 CNS 82.1% and 80.5% | UACC-257 melanoma 94.9% and 90.3% | M14 melanoma 87% and 75.5%

C#CCOc1cccc(Nc2ncc3ncn(C4CCN(C(=O)CCl)C4)c3n2)c1 (stereo not given)
inactive: NCI-H23 lung 45.2% [6.25 µM] | NCI-H226 lung 23.3% [6.25 µM] | NCI-H322M lung 78.6% [6.25 µM] | HOP-62 NSCLC 78.3% [6.25 µM] | NCI-H460 lung 72.1% [6.25 µM] | A549/ATCC NSCLC 78.5% [6.25 µM] | DU-145 prostate 84% [6.25 µM] | MALME-3M melanoma 14.3% [6.25 µM] | SF-268 CNS 40.2% [6.25 µM] | SF-295 CNS 89% [6.25 µM] | SF-539 CNS 68.7% [6.25 µM] | UACC-257 melanoma 72.6% [6.25 µM] | M14 melanoma 24% [6.25 µM]
active: NCI-H522 lung -77.4% [6.25 µM] | 786-0 renal -4.37% [6.25 µM] | K-562 leukemia 5.61% [6.25 µM] | MDA-MB-231 breast 2.24% [6.25 µM] | RXF 393 renal -51.9% [6.25 µM]

CCNC(=O)Nc1ncccc1OCc1ccc(F)cc1
inactive: NCI-H23 lung 87.1% | NCI-H226 lung 106% | NCI-H322M lung 105% | HOP-62 NSCLC 95.3% | NCI-H460 lung 105% | NCI-H522 lung 86.2% | A549/ATCC NSCLC 99% | 786-0 renal 92.8% | COLO 205 colon 115% | DU-145 prostate 97.8% | K-562 leukemia 99.6% | MALME-3M melanoma 106% | MDA-MB-231 breast 115% | RXF 393 renal 125% | SF-268 CNS 94.3% | SF-295 CNS 97.8% | SF-539 CNS 102% | UACC-257 melanoma 102% | M14 melanoma 109%

C/C=C(\C)C(=O)N[C@H]1CC[C@]2(C)C3CC[C@@]4(C)C(CC[C@@H]4C(C)N(C)C)C3CCC2[C@H]1OC(C)=O (stereo not given in full)
inactive: K-562 leukemia 18%
active: NCI-H23 lung -8.02% | NCI-H226 lung -2.69% | NCI-H322M lung -48.5% | HOP-62 NSCLC -60% | NCI-H460 lung -86.4% | NCI-H522 lung 6.83% | A549/ATCC NSCLC -17.8% | 786-0 renal -88.8% | COLO 205 colon -90.7% | DU-145 prostate 4.99% | MALME-3M melanoma -68.6% | MDA-MB-231 breast -32.3% | RXF 393 renal -61.5% | SF-268 CNS -84.6% | SF-295 CNS -66.9% | SF-539 CNS -95.7% | UACC-257 melanoma -51.3% | M14 melanoma -64.1%

CC(=O)c1c(C)nc2ccccc2c1/C=C/c1cccc(C)c1
inactive: NCI-H23 lung 61.6% | NCI-H226 lung 75.2% | NCI-H322M lung 96.9% | HOP-62 NSCLC 60.9% | NCI-H460 lung 33.8% | NCI-H522 lung 41.5% | A549/ATCC NSCLC 43.6% | 786-0 renal 79.7% | COLO 205 colon 58.5% | DU-145 prostate 88.2% | K-562 leukemia 16.1% | MALME-3M melanoma 82.9% | MDA-MB-231 breast 63.5% | RXF 393 renal 73.1% | SF-268 CNS 81.9% | SF-295 CNS 58% | SF-539 CNS 61.7% | UACC-257 melanoma 73.5% | M14 melanoma 46.3%

O=C1C(c2c[nH]c3ccccc23)=C(c2coc3cc(Br)ccc23)C(=O)N1O
inactive: NCI-H23 lung 93.1% | NCI-H226 lung 87.1% | NCI-H322M lung 97.1% | HOP-62 NSCLC 104% | NCI-H460 lung 97.2% | NCI-H522 lung 89.4% | A549/ATCC NSCLC 98.4% | 786-0 renal 94.6% | COLO 205 colon 117% | DU-145 prostate 107% | K-562 leukemia 93.8% | MALME-3M melanoma 107% | MDA-MB-231 breast 85.9% | RXF 393 renal 105% | SF-268 CNS 98.6% | SF-295 CNS 95.3% | SF-539 CNS 106% | UACC-257 melanoma 100% | M14 melanoma 101%

CCCCC1COc2cccc3c2N1C=C/C3=C\C(=O)N(C)c1cccc(Cl)c1 (stereo not given)
inactive: NCI-H23 lung 97.5% | NCI-H226 lung 100% | NCI-H322M lung 110% | HOP-62 NSCLC 109% | NCI-H460 lung 105% | NCI-H522 lung 90.1% | A549/ATCC NSCLC 99.5% | 786-0 renal 99.8% | COLO 205 colon 100% | DU-145 prostate 103% | K-562 leukemia 91% | MALME-3M melanoma 107% | MDA-MB-231 breast 103% | RXF 393 renal 108% | SF-268 CNS 97.9% | SF-295 CNS 97.6% | SF-539 CNS 104% | UACC-257 melanoma 103% | M14 melanoma 102%

N#CC1C(=O)c2ccccc2C1c1ccccc1 (stereo not given)
inactive: NCI-H23 lung 97.4% and 102% | NCI-H322M lung 105% and 96.7% | HOP-62 NSCLC 98.8% and 107% | NCI-H460 lung 114% and 105% | HOP-92 NSCLC 75.2% and 84.7% | NCI-H522 lung 96.4% and 99% | A549/ATCC NSCLC 102% | 786-0 renal 93.1% and 89.8% | COLO 205 colon 115% | DU-145 prostate 109% and 104% | K-562 leukemia 120% and 101% | MALME-3M melanoma 96% and 106% | MDA-MB-231 breast 104% and 120% | RXF 393 renal 94.7% and 124% | SF-268 CNS 104% and 101% | SF-295 CNS 96% and 109% | SF-539 CNS 110% and 107% | UACC-257 melanoma 113% and 99.1% | M14 melanoma 104% and 105%
